This passage reports Potency and outcome results from PubChem BioAssay (Tox21).

Experiment [1] is described as follows: qHTS assay to identify small molecule antagonists of the estrogen receptor alpha (ER-alpha) signaling pathway using the BG1 cell line in the presence of 0.1 nM 17-beta-estradiol - cell viability counter screen (AID 1259241). Note: nearly all actives have a fitted effect of over 40% in size. Note: potency is the fitted concentration of half-maximal effect. Put shortly:
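VM7Luc4E2 cells (endogenous full-length ER-alpha, 4xERE-luciferase), cultured 5 days in charcoal-stripped serum, exposed to compounds with 0.1 nM 17beta-estradiol (final) for 22 hr at 37C. Viability read in same wells as live-cell protease fluorescence after 30 min.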

Experiment [2] is described as follows: qHTS assay to identify small molecule antagonists of the androgen receptor (AR) signaling pathway using the MDA cell line in the presence of 0.5 nM R1881 - cell viability counter screen (AID 1259242). Note: nearly all actives have a fitted effect of over 45% in size. Note: potency is the fitted concentration of half-maximal effect. Put shortly:
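Live-cell protease activity was measured by CellTiter-Fluor fluorescence after 30 min. Before that, MDA-kb2 MMTV-luciferase cells had 16 hr at 37C without CO2, exposed to test compounds and 0.5 nM R1881 final.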

The target of experiment [3] is Estrogen receptor (Homo sapiens) (UniProt P03372). Briefly: qHTS assay to identify small molecule antagonists of the estrogen receptor alpha (ER-alpha) signaling pathway using the BG1 cell line in the presence of 0.1 nM 17-beta-estradiol (AID 1259244). Note: nearly all actives have a fitted effect of over 50% in size. Note: potency is the fitted concentration of half-maximal effect. In outline: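 Luciferase luminescence (ONE-Glo, 30 min at room temperature) was read after 22 hr at 37C exposure to compounds plus 17beta-estradiol at 0.1 nM final. Cells were VM7Luc4E2 with endogenous ER-alpha and an ERE-driven luciferase, pre-cultured 5 days in hormone-depleted medium.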
Chain of Estrogen receptor (Homo sapiens) (P03372 whole entry, looked up): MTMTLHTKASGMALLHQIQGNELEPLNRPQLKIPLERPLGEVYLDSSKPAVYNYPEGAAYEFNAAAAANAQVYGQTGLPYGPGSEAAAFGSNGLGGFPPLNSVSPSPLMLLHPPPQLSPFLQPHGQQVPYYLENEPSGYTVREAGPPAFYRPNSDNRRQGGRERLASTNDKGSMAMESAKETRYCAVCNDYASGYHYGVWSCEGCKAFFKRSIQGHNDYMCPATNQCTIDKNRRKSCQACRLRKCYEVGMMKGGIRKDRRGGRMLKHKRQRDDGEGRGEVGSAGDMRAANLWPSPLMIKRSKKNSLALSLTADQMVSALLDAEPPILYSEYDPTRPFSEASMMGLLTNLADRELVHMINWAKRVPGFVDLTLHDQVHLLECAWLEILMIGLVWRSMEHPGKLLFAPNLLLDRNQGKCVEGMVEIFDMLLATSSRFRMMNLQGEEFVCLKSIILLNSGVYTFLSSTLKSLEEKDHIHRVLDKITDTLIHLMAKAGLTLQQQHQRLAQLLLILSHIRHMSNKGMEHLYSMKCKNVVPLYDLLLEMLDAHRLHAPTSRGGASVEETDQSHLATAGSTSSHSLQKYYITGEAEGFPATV
Background: Quantitative high-throughput screening tests each substance at several concentrations.

Experiment [4] in a line: qHTS assay to identify small molecule phospholipidosis (PLD) inducers (AID 1259344; active = well fitted curve in the direction sought with a large enough effect; an effect the other way counts as inactive or inconclusive). In outline:
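Accumulated phospholipid, stained red by LipidTOX during 24 h compound treatment of HepG2 cells at 37 C, is quantified from images as pit number and intensity, normalised per cell using Hoechst-stained nuclei.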

Experiment [5] is described as follows: qHTS assay to identify small molecule HDAC inhibitors (AID 1259364). Note: nearly all actives have a fitted effect of over 45% in size. Note: potency is the fitted concentration of half-maximal effect. Put shortly:
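Luminescence read after 30 min room-temperature HDAC-Glo incubation measures cellular class I/II HDAC activity. Compounds were applied for 2 hr at 37 C to HCT-116 wild-type cells seeded the day before.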

The nature of experiment [6]: qHTS assay to identify small molecule HDAC inhibitors - cell viability counter screen (AID 1259365). Note: nearly all actives have a fitted effect of over 50% in size. Note: potency is the fitted concentration of half-maximal effect. In outline:
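Wild-type HCT-116 cells, 1,500/well, cultured overnight, then compound-treated 2 h at 37 C. Viability measured as ATP luminescence with CellTiter-Glo after 30 min at room temperature.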

A short description of experiment [7]: qHTS assay to identify small molecule agonists of the sonic hedgehog signaling (Shh) pathway - cell viability counter screen (AID 1259366). Note: nearly all actives have a fitted effect of over 50% in size. Note: potency is the fitted concentration of half-maximal effect. Put shortly: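 NIH/3T3-derived Gli1-Luc reporter cells, 2,000 per well, received compound after 4 h and were treated about 23 h at 37C. Viability measured in the same wells by CellTiter-Fluor fluorescence after 1 h.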
A short description of experiment [8]: qHTS assay to identify small molecule antagonists of the sonic hedgehog signaling (Shh) pathway - cell viability counter screen (AID 1259367). Note: nearly all actives have a fitted effect of over 55% in size. Note: potency is the fitted concentration of half-maximal effect. In outline:
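CellTiter-Fluor signal in conditioned medium-stimulated 3T3 Gli1-Luc cells, 23 hr compound exposure, 37C.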

Experiment [9] is described as follows: qHTS assay to identify small molecule agonists of the sonic hedgehog signaling (Shh) pathway (AID 1259368; calls by dose curve;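 note: NIH/3T3-derived 3T3Gli1-Luc cells carrying a stable Gli1-driven firefly luciferase reporter; series mostly up to about 92 µM; nearly all actives have a fitted effect of over 15% in size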). Put shortly:
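Luminescence was read after 30 min at room temperature with luciferase reagent. Before that, 3T3Gli1-Luc cells (NIH/3T3 clone, stable Gli1-Luc reporter; 2,000/well) were exposed to compounds for 24 hr at 37C, 5% CO2, compounds being added 4 hr post-plating.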

Experiment [10] in a line: qHTS assay to identify small molecule antagonists of the sonic hedgehog signaling (Shh) pathway (AID 1259369; calls by dose curve; note: nearly all actives have a fitted effect of over 45% in size; note: potency is the fitted concentration of half-maximal effect). In outline: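 Antagonist mode: compound added to 3T3 Gli1-Luc cells followed by conditioned-medium stimulation, 24 h at 37 C, 5% CO2. Inhibition taken as loss of Gli1-driven luciferase luminescence.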
The nature of experiment [11]: qHTS assay to identify small molecule agonists of the androgen receptor (AR) signaling pathway in the presence of an antagonist - cell viability counter screen (AID 1259379). Note: nearly all actives have a fitted effect of over 25% in size. Note: potency is the fitted concentration of half-maximal effect. Put shortly: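 Cytotoxicity counter-screen run in the same wells as the nilutamide-challenged (3.0 µM final) AR agonist assay in MDA-kb2 cells. Compounds tested at 15 concentrations for 16 h, 37 °C without CO2; CellTiter-Fluor fluorescence read.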

Experiment [12] is described as follows: qHTS assay to identify small molecule agonists of the estrogen receptor beta (ER-beta) signaling pathway - cell viability counter screen (AID 1259380). Note: nearly all actives have a fitted effect of over 30% in size. Note: potency is the fitted concentration of half-maximal effect. In outline:
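Cell viability counter screen: CellTiter-Glo luminescence (30 min, room temperature) measured in the same wells as the beta-lactamase readout, after 16 hr compound exposure at 37C of ER-beta-bla HEK293T cells in 2% charcoal-stripped FBS medium.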

A short description of experiment [13]: qHTS assay to identify small molecule antagonists of the estrogen receptor beta (ER-beta) signaling pathway - cell viability counter screen (AID 1259382). Note: nearly all actives have a fitted effect of over 55% in size. Note: potency is the fitted concentration of half-maximal effect. Put shortly: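 Cytotoxicity was measured in the same wells by CellTiter-Glo luminescence after 30 min at room temperature. Cells were ER-beta-bla HEK293T in charcoal-stripped serum, given compound together with 1 nM E2 and incubated 16 h at 37C.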

For experiment [14], the target named is Estrogen receptor (Homo sapiens) (UniProt P03372). Briefly: qHTS assay to identify small molecule agonists of the estrogen receptor alpha (ER-alpha) signaling pathway in the presence of an antagonist (AID 1259383; calls by dose curve; note: top concentration of the series differs between compounds; nearly all actives have a fitted effect of over 15% in size). Put shortly: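 Agonist-mode confirmation run in the presence of 10.0nM (final) ICI-182,780 antagonist. The reporter was ERE-driven luciferase in VM7Luc4E2 cells, grown in charcoal-stripped serum. Cells were exposed to 15-concentration compound series for 22hr, then ONE-Glo luminescence was read.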

The nature of experiment [15]: qHTS assay to identify small molecule agonists or antagonists of the thyroid stimulating hormone receptor (TSHR) signaling pathway - wild type cell line counter screen (AID 1259384; calls by dose curve). In outline:
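Counter screen in untransfected Hek293: compounds (15-point titration, triplicate) plus phosphodiesterase inhibitor Ro20-1724 added after 18 h plating; 30 min RT. Intracellular cAMP via competitive d2/cryptate immunoassay, 1 h incubation.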

The target of experiment [16] is Thyrotropin receptor (Homo sapiens) (UniProt P16473). Briefly: qHTS assay to identify small molecule antagonists of the thyroid stimulating hormone receptor (TSHR) signaling pathway (AID 1259385; calls by dose curve; note: nearly all actives have a fitted effect of over 20% in size; note: potency is the fitted concentration of half-maximal effect). Put shortly:
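Antagonist mode: compound-treated TSHR-expressing HEK293 cells were stimulated with 1.5 ng/mL TSH (final) in presence of Ro20-1724 for 30 min at RT. HTRF cAMP detection after 1 h; each compound tested at 15 concentrations, triplicate.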

Experiment [17] deals with Androgen receptor (Homo sapiens) (UniProt P10275). Kind of experiment: qHTS assay to identify small molecule antagonists of the androgen receptor (AR) signaling pathway using the MDA cell line in the presence of 0.5 nM R1881 (AID 1259243). Note: nearly all actives have a fitted effect of over 50% in size. Note: potency is the fitted concentration of half-maximal effect. In outline:
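Luminescent reporter readout (ONE-Glo, 30 min, room temperature) after 16 hr co-treatment of MDA-kb2 cells with test compounds and 0.5 nM R1881 final, at 37C without CO2. The MMTV-driven luciferase responds to both AR and GR.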

Experiment [18] deals with Estrogen receptor beta (Homo sapiens) (UniProt Q92731). Kind of experiment: qHTS assay to identify small molecule agonists of the estrogen receptor beta (ER-beta) signaling pathway (AID 1259377; active = well fitted activation curve with a large enough effect in the signal ratio in the repeat runs, not every such curve was filed as active; the % refers to the signal ratio). In outline:
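ER-beta-UAS-bla HEK293T cells in medium with 2% charcoal-stripped FBS were exposed to compounds for 16 h at 37C. Beta-lactamase reporter activity was read as fluorescence after 2 h with LiveBLAzer B/G FRET substrate at room temperature.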

For experiment [19] the target is unchanged. Kind of experiment: qHTS assay to identify small molecule antagonists of the estrogen receptor beta (ER-beta) signaling pathway (AID 1259378; active = well fitted inhibition curve with a large enough effect in the signal ratio in the repeat runs, not every such curve was filed as active; the % refers to the signal ratio; note: potency is the fitted concentration of half-maximal effect). Put shortly:
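Antagonist mode: compounds added to beta-lactamase reporter HEK293T ER-beta-UAS cells stimulated with E2 (1nM final), 16 hr at 37C. LiveBLAzer B/G FRET substrate, 2 hours room temperature, fluorescence read-out.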

Experiment [20] has as its target Androgen receptor (Homo sapiens) (UniProt P10275). Kind of experiment: qHTS assay to identify small molecule agonists of the androgen receptor (AR) signaling pathway in the presence of an antagonist (AID 1259381; calls by dose curve; note: nearly all actives have a fitted effect of over 15% in size). In outline:
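Agonist-mode confirmation run against 3.0 uM final nilutamide: compounds titrated at 15 concentrations onto MDA-kb2 MMTV-luciferase reporter cells. Luminescence measured with ONE-Glo following 16 hr incubation, 37C, 0% CO2.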

Where “and” joins values, the source holds several entries; their conditions need not be identical. Identical values can stand only once. Records with an inconclusive call do not appear. A structure can be active in one record and inactive in another. Calls of active or inactive are those of the source. Unless noted, calls come from the whole dose curve; as a rule, active = well fitted curve in the direction sought with a large enough effect in the repeat runs; inconclusive = weak or mixed curves; inactive = no such curve, though single readings can be large; an effect the other way counts as inactive or inconclusive.

Chain of Thyrotropin receptor (Homo sapiens) (P16473 whole entry, looked up): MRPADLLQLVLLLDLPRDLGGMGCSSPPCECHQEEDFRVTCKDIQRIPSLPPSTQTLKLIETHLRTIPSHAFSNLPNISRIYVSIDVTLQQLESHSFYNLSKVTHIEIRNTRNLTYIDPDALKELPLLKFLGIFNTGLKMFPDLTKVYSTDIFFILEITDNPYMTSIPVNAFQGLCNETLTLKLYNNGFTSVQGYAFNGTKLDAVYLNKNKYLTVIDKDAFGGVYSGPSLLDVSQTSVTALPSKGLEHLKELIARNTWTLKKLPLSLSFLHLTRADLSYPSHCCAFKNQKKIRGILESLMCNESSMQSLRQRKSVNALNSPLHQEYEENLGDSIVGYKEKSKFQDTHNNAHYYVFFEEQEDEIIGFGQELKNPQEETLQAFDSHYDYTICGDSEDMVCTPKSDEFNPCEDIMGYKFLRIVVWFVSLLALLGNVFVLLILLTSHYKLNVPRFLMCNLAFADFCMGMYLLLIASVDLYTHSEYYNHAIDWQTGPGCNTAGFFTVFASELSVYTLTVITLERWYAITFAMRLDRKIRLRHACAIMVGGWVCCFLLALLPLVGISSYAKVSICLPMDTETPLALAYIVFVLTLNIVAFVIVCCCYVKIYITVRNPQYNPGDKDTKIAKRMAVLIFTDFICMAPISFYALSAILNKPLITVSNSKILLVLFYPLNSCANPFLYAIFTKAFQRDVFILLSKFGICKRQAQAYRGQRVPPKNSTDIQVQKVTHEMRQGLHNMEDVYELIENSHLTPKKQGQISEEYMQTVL
Chain of Estrogen receptor beta (Homo sapiens) (Q92731 whole entry, looked up): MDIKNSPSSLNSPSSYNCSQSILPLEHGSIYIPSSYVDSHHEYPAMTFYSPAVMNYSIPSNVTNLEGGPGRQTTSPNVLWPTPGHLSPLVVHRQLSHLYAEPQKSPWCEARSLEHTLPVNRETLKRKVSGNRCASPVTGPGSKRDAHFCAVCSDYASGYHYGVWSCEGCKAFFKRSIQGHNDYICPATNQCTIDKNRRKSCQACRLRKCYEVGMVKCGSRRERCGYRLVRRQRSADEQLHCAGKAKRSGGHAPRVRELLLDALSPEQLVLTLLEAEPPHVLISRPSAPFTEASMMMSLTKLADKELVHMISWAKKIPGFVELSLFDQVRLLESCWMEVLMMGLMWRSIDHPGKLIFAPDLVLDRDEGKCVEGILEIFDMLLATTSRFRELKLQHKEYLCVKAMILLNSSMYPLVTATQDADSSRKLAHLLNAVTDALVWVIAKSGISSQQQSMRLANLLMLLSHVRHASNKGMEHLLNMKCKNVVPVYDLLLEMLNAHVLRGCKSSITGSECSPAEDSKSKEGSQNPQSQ
Chain of Androgen receptor (Homo sapiens) (P10275 whole entry, looked up): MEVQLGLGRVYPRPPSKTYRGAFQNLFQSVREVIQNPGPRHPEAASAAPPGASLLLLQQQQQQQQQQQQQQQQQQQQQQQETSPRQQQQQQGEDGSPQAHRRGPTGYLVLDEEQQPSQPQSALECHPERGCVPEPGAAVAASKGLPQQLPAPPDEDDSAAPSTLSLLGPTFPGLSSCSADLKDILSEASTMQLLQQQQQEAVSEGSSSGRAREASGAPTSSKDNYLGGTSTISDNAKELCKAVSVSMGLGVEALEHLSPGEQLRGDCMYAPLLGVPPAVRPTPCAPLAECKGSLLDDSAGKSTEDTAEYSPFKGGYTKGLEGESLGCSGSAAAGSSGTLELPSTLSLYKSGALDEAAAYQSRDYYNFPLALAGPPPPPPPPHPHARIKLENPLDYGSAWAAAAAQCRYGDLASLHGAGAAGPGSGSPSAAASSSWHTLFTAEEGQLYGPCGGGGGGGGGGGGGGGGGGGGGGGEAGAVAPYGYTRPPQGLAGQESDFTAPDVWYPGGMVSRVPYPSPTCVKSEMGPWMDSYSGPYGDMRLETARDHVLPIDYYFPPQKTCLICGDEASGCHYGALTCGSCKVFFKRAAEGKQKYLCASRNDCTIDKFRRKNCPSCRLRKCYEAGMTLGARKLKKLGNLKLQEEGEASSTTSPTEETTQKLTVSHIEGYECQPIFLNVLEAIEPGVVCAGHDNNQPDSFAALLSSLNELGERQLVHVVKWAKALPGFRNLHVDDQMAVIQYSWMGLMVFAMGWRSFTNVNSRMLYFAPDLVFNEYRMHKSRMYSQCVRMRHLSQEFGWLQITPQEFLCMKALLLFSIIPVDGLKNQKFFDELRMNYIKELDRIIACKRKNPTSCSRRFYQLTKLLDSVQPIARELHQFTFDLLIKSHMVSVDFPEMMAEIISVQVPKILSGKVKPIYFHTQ

With `CCCCCCCCCCCC[N+](C)(C)CCOc1ccccc1`, the Potency result in experiment [1], in experiment [5], in experiment [9], in experiment [14] and in experiment [16] was “inactive” in each case. In addition, the Potency in experiment [2] was 48.6 µM (active) and inactive; in [3] it was 54.5 µM (active) and inactive; in experiment [6] it was 61.1 µM (active) and inactive; in experiment [7], 24.3 µM (active); in [8] it was 48.6 µM (active); in experiment [10], 3.44 µM (active) and 473 nM (active). In addition, the Potency in experiment [11] was 68.6 µM (active); in experiment [12], 21.7 µM (active) and 11.9 µM (active); in experiment [13] it was 19.3 µM (active) and 15 µM (active). Also, the outcome in experiment [4] and in experiment [15] was inactive.
Regarding `CC1(C)[C@H](C(=O)O[C@H](C#N)c2cccc(Oc3ccccc3)c2)[C@@H]1C=C(Br)Br`, the Potency entry in experiment [1], in experiment [2], in experiment [17], in [5], in [7] and in experiment [8] was “inactive” each time. Moreover, the Potency result in experiment [9], in experiment [10], in experiment [18], in experiment [19], in experiment [11] and in experiment [12] was “inactive” in each case. The Potency entry in experiment [20], in experiment [13] and in experiment [16] was “inactive” throughout. In [15], the compound was classed as inactive.
Take `CC(Cl)C(=O)O` (centres undefined): the Potency entry in [1], in experiment [2], in experiment [17], in experiment [5], in experiment [7] and in experiment [8] was “inactive” in each case. For the same compound, the Potency entry in experiment [9], in experiment [10], in experiment [11], in experiment [12], in [20] and in experiment [13] was “inactive” each time. The Potency result in experiment [16] was “inactive”. Further, the compound was called inactive in [15].
For the compound `ClCc1ccccc1Cl`, the Potency result in experiment [1], in experiment [2], in experiment [17], in experiment [5], in [6] and in experiment [7] was “inactive” each time. Besides, the Potency entry in experiment [8], in [9], in experiment [10], in experiment [18], in experiment [19] and in [11] was “inactive” each time. Also, the Potency entry in experiment [12], in [20], in experiment [13] and in [16] was “inactive” in each case. Further, the result in experiment [15] was inactive.
Consider `O=CC=O`, for which the Potency entry in experiment [1], in experiment [2], in [17], in experiment [3], in experiment [5] and in experiment [6] was “inactive” each time. The Potency result in experiment [7], in experiment [8], in experiment [9], in experiment [10], in experiment [19] and in experiment [11] was “inactive” in each case. Besides, the Potency result in experiment [12], in experiment [20], in [13], in experiment [14] and in [16] was “inactive” each time. Moreover, the compound was called inactive in experiment [4] and in [15].
For the compound `Nc1ccccc1C(=O)OCC(O)CO` (centres undefined), the Potency entry in experiment [1], in [2], in experiment [17], in experiment [3], in [5] and in experiment [6] was “inactive” throughout. Further, the Potency entry in experiment [7], in [8], in experiment [9], in [10], in [11] and in experiment [12] was “inactive” throughout. Moreover, the Potency result in experiment [20], in experiment [13], in experiment [14] and in experiment [16] was “inactive” throughout. Besides, the compound was called inactive in experiment [15].
As for `C[CH2][Hg][S]c1ccccc1C(=O)O`, the Potency in experiment [1] is 21.7 µM (active) and 5.96 µM (active); in experiment [2] it was 17.2 µM (active) and 11.9 µM (active); in [17], 7.7 µM (active) and 7.5 µM (active); in experiment [5], 19.3 µM (active) and 23.7 µM (active); in experiment [7] it was 1.72 µM (active) and 1.19 µM (active); in experiment [8] it was 1.93 µM (active) and 5.96 µM (active). In addition, the Potency in experiment [10] was 686 nM (active); in experiment [19] it was 3.35 µM (active); in experiment [11] it was 10.9 µM (active) and 13.3 µM (active); in [12], 2.17 µM (active) and 5.31 µM (active); in experiment [13] it was 2.43 µM (active) and 5.31 µM (active); in experiment [16], 13.7 µM (active) and 29.8 µM (active). In [4], the compound was called inactive. For the same compound, the Potency result in experiment [6], in experiment [9], in experiment [18] and in [20] was “inactive” throughout.
Regarding `O=P(OCC(Br)CBr)(OCC(Br)CBr)OCC(Br)CBr` (centres undefined), the Potency entry in experiment [1], in [2], in experiment [5], in [6], in [9] and in [10] was “inactive” throughout. The Potency result in [20], in [14] and in [16] was “inactive” in each case. For the same compound, the Potency was 31 µM (active) and 51.7 µM (active) in experiment [17]; 55.2 µM (active) in [8]; 23.1 µM (active) in experiment [19]. The call in [15] was inactive.
